Compound activity (PubChem)
The sample as a whole holds a higher share of hits than the screen did.
BL2 CD40 inh = CD40 pathway inhibition in BL2 cells. BL2 NF-kB luciferase reporter, CD40L-induced, 4 h. inhibition, % at 10 µM. 83,000 tested, 0.94% active. AID 1053188;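 active = mean inhibition of at least 50% with a set share of replicates also reaching that level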
Large screens that a line does not name were inactive; [ ] = another dose, or the depositor's remark.

COc1cccc(CC(=O)n2nc(N)c3cc4ccc(OC)cc4nc32)c1	none
CCc1cnc(N2[C@H](C#N)[C@H](c3ccc(C#Cc4ccccc4F)cc3)[C@H]2CO)s1	BL2 CD40 inh 72.5[25 µM]
CCCC(=O)N1CC2(C1)CN(S(=O)(=O)c1ccc(C)cc1)[C@H](CO)c1[nH]c3cc(OC)ccc3c12	none
Fc1ccccc1-c1ccc(C2[C@H]3CNC[C@@H]2N3CC2CC2)cc1 (stereo not given in full)	none
Cc1ccc(-c2c(C#N)c(N)nc3c2CCCC3)o1	none
O=C(NCC[C@@H]1CC[C@H](NS(=O)(=O)Cc2ccccc2)[C@@H](CO)O1)C1CCCC1	none
CCN(CC(=O)Nc1c(F)cccc1F)C(=O)/C=C/c1ccc2ccccc2n1	none
c1ccc2[nH]c(-c3ccc4c(c3)OCO4)nc2c1	none
O=C(NC1CC1)c1ccc(-c2nc3ccccc3s2)s1	BL2 CD40 inh 75.4
COCC(=O)N1[C@H](CO)[C@@H](c2ccccc2)[C@@H]1CNC(=O)c1ccccn1	none
Cc1cccc(-c2nc3cc(NC(=O)C4CCCO4)ccc3o2)c1 (stereo not given)	BL2 CD40 inh 54
CCN1/C(=C/c2sc(-c3ccccc3C)c[n+]2C)Sc2ccccc21	BL2 CD40 inh 68.2
COc1cccc(-c2ccc3n(c2=O)C[C@@H]2[C@@H](CO)[C@H](C(=O)NCC4CC4)[C@H]3N2S(C)(=O)=O)c1	none
Cc1noc(C)c1NC(=O)N(C)C[C@@H]1OCCCC[C@@H](C)Oc2ccc(NC(=O)Nc3ccc(C(F)(F)F)cc3)cc2C(=O)N([C@H](C)CO)C[C@@H]1C	none
CCCNC(=O)N1[C@@H](CO)[C@@H](c2ccc(C3=CCCC3)cc2)[C@@H]1CNC(C)=O	none
C[C@H](CO)N1C[C@H](C)[C@H](CN(C)Cc2ccc(C(=O)O)cc2)OCc2ccccc2-c2ccccc2C1=O	none
CNC[C@H]1Oc2c(N)cccc2C(=O)N(C)C[C@H]1C	none
CC(C)[C@H](C)NC(=O)N(C)C[C@H]1OCc2ccccc2-c2c(n(C)c3ccccc23)C(=O)N([C@H](C)CO)C[C@H]1C	none
O=S(=O)(CCS(=O)(=O)c1ccccc1)c1ccccc1	none
COCC(C)n1c(C)cc(C(=O)COc2ccc(N(C)S(=O)(=O)c3ccc(NC(C)=O)cc3)cc2)c1C (stereo not given)	none
CCOC(=O)c1c(-c2ccc(C)o2)csc1NC(=O)CN1CCCCC1	BL2 CD40 inh 62.6
O=C(C[C@H]1C[C@H]2c3cc(NC(=O)C4CCC4)ccc3O[C@H]2[C@H](CO)O1)NCCc1ccccc1	none
CC(=O)Nc1ccc2oc(-c3ccccc3)nc2c1	none
C/C=C/c1ccc([C@H]2[C@@H](CO)N3C(=O)CN(C(=O)Nc4ccc(F)cc4)C[C@@H]23)cc1	none
Cc1noc(C)c1NC(=O)N(C)C[C@@H]1OCCCC[C@H](C)Oc2ccc(NC(=O)Nc3ccc(C(F)(F)F)cc3)cc2C(=O)N([C@@H](C)CO)C[C@@H]1C	none
COC(=O)c1ccccc1NC1=C/C(=N\S(=O)(=O)c2cccs2)c2ccccc2C1=O	BL2 CD40 inh 33.2
N#Cc1ccccc1COC(=O)c1cc(S(=O)(=O)N2CCOCC2)ccc1F	none
O=C(c1ccc([N+](=O)[O-])o1)N1CCN(c2nc3ccc(F)cc3s2)CC1	BL2 CD40 inh 31.8
N#Cc1cccc(-c2ccc([C@@H]3[C@H]4CN(C(=O)Nc5cccc(F)c5)CCCCN4[C@H]3CO)cc2)c1	none
Cc1ccc(-c2cc(C(=O)N(C)CC(=O)Nc3ccccc3Br)c3ccccc3n2)o1	BL2 CD40 inh 55
O=C(C[C@@H]1CC[C@H](NC(=O)Nc2ccc(C(F)(F)F)cc2)[C@H](CO)O1)NCc1cccc(F)c1	none
COc1ccc(C(=O)O/N=C2\C(=O)N(C)c3ccccc32)cc1	BL2 CD40 inh 60
C[C@H]1CC=CC[C@H](c2ccc3c(c2)OCO3)NC(=O)[C@H](C)N(C)C(=O)c2ccccc2O1 (mixture of isomers)	none
CNC(=S)NN=C(C)CCCC(C)=NNC(=S)NC	BL2 CD40 inh 71
O=C(CN1C(=O)NC(c2ccccc2)(c2ccccc2)C1=O)Nc1cccnc1Cl	none
COc1ccc2c3c([nH]c2c1)[C@@H](CO)N(C(=O)CN1CCOCC1)CC31CN(Cc2ccccc2)C1	none
N#C[C@@H]1[C@@H](c2ccc(C#Cc3ccc(F)cc3)cc2)[C@H](CO)N1C(=O)C1CCCC1	none
O=C1c2ccccc2C(=O)C1c1ccc2ccccc2n1	BL2 CD40 inh 52.4
O=C(CS(=O)(=O)c1ccc(F)cc1)N1CCN(c2ccccc2)CC1	none
CO[C@@H]1CN(C)C(=O)c2cc(NC(=O)C3CCCC3)ccc2OC[C@@H](C)N(Cc2nccs2)C[C@H]1C	none
COc1ccc2c3c([nH]c2c1)[C@@H](CO)N(C(=O)CC1CC1)CC31CCN(C(=O)c2ccccc2)CC1	none
O=C(Nc1ccc2c(c1)OCO2)N1C[C@@H]2N[C@H](C1)C2c1ccc(-c2ccccc2)cc1 (stereo not given in full)	none
CO[C@H](CN(C)S(=O)(=O)c1ccc(F)cc1)[C@@H](C)CN(C(=O)Nc1ccccc1F)[C@H](C)CO	none
Cc1ccccc1-c1ccc(C2[C@H]3CNC[C@@H]2N3S(=O)(=O)Cc2ccccc2)cc1 (stereo not given in full)	none
COc1ccc2cc3c(N)nn(C(=O)c4cccc(F)c4)c3nc2c1	none
O=C(C[C@@H]1C[C@H]2c3cc(NC(=O)c4ccc5c(c4)OCO5)ccc3O[C@H]2[C@H](CO)O1)NCc1ccc(Oc2ccccc2)cc1	none
Cc1cc(NC(=O)c2ccc3c(c2)OCCO3)no1	BL2 CD40 inh 78.5
C[C@@H]1CC=CC[C@H](c2cccc(Cl)c2)NC(=O)[C@@H](Cc2ccccc2)N(C)C(=O)c2ccccc2O1 (mixture of isomers)	none
O=C(C[C@H]1C[C@H]2c3cc(NC(=O)c4ccc5c(c4)OCO5)ccc3O[C@H]2[C@@H](CO)O1)NC1CCCCC1	none
Cc1cc(C(=O)COc2cccnc2[N+](=O)[O-])c(C)n1Cc1ccco1	none
COc1ccc(NC(=O)CN(C)C(=O)c2cc(-c3ccco3)nc3ccccc23)cc1	none
Cc1ccc(S(=O)(=O)N(C)C[C@H]2OCCCC[C@@H](C)Oc3ccc(NS(=O)(=O)c4ccc(F)cc4)cc3C(=O)N([C@@H](C)CO)C[C@H]2C)cc1	none
O=C(NCCc1ccccc1)c1ccc2nccnc2c1	BL2 CD40 inh 72.2
OCCN1CCN(CCCN2c3ccccc3Sc3ccc(Cl)cc32)CC1	none
CCOC(=O)c1c(-c2ccc(C)o2)csc1NC(=O)CN1CCC(C(N)=O)CC1	none
O=C(Nc1ccc(F)cc1)N1CCC(c2nc3c(nnn3Cc3cccc(Cl)c3)c(=O)[nH]2)CC1	BL2 CD40 inh 69
Cc1ccccc1S(=O)(=O)N1[C@H](C#N)[C@H](c2ccc(-c3ccccc3)cc2)[C@@H]1CO	none
CN1c2ccc(-c3cccc(F)c3)cc2[C@H]2[C@H](CCN2C(=O)C2CCCC2)[C@H]1CO	BL2 CD40 inh 54
CCc1cnc(N2[C@H](C#N)[C@H](c3ccc(C#Cc4ccccc4F)cc3)[C@@H]2CO)s1	none
O=C(N[C@@H]1CC[C@H](CCNC(=O)C2CCOCC2)O[C@@H]1CO)c1ccncc1	none
O=C(C1CCOCC1)N1CC(=O)N2[C@H](CO)[C@H](c3ccc(C#CCc4ccccc4)cc3)[C@H]2C1	none
COC(=O)c1c(C(=O)OC)c(C)n(Cc2ccco2)c1C	none
Cc1ccccc1S(=O)(=O)N1CC[C@@H]2[C@@H](CO)N(C)c3ccc(-c4cccc(F)c4)cc3[C@@H]21	none
CO[C@H]1CN(C)C(=O)c2cc(NC(=O)C3CCC3)ccc2OC[C@@H](C)N(Cc2cccnc2)C[C@@H]1C	none
CCCNC(=O)N1[C@H](CO)[C@H](c2ccc(-c3cccnc3)cc2)[C@@H]1C#N	none
O=C(NCCS(=O)(=O)NCCc1ccccc1)c1ccccc1	none
CCSC1=NC(C)(C)C=C(C)N1	none
C[C@H](CO)N1C[C@H](C)[C@@H](CN(C)Cc2ccc3c(c2)OCO3)Oc2ccc(NC(=O)Nc3ccc(C(F)(F)F)cc3)cc2C1=O	none
COc1ccc(NS(=O)(=O)c2cccc(C(=O)NN=Cc3ccc(OC)cc3OC)c2)cc1	none
N#C[C@@H]1[C@H](c2ccc(C#Cc3ccccc3F)cc2)[C@H](CO)N1C(=O)c1cccnc1	none
